The text below walks through data of PubChem BioAssay (NCI).

Compounds without any hit were thinned out: in the full panel of roughly 83,000, 20% have a hit.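 Single-concentration screen, 48 h exposure, 96-well plates. Endpoint: percent growth. Below 10 = active.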 Unmarked numbers belong to inactive results. The source made the active and inactive calls.

What all share (assay): NCI-60 one-dose screen, 48 h (100 = growth as untreated, 0 = no growth, -100 = all killed)
Common to all, as to conditions: 10 µM unless noted

Assay [1] deals with HCT-15 colon.
The subject of assay [2] is SNB-75 CNS.
Assay [3] concerns SNB-19 CNS.
Assay [4] has as its system U251 CNS.
The test system of assay [5] is PC-3 prostate.
In assay [6] the test system is SK-MEL-5 melanoma.
Assay [7] has as its system UACC-62 melanoma.
In assay [8] the test system is LOX IMVI melanoma.
The subject of assay [9] is SK-MEL-28 melanoma.
Assay [10] relates to EKVX NSCLC.
In assay [11] the test system is SN12C renal.
In assay [12] the test system is UO-31 renal.
The subject of assay [13] is TK-10 renal.
In assay [14] the test system is ACHN renal.
The subject of assay [15] is CAKI-1 renal.
The test system of assay [16] is CCRF-CEM leukemia.
For assay [17], the system named is MOLT-4 leukemia.
For assay [18], the system named is SK-MEL-2 melanoma.
The test system of assay [19] is A498 renal.
In assay [20] the test system is HT29 colon.

For the compound `CCN(CC)CCOCC[C@H]1CC[C@H]2[C@@H]3[C@H](C)Cc4cc(OS(N)(=O)=O)ccc4[C@H]3CC[C@]12C`, the growth was -37% (active) in assay [1]; -42.7% (active) in [2]; -94.4% (active) in assay [3]; -71% (active) in assay [4]; -88.8% (active) in assay [5]; -90.4% (active) in [6]. Besides, the growth was -79.7% (active) in assay [7]; -65% (active) in assay [8]; -91.1% (active) in [9]; -23.4% (active) in assay [10]; -62.9% (active) in assay [11]; -80.8% (active) in assay [12]. Besides, the growth is -56.8% (active) in assay [13]; -65.9% (active) in [14]; -73.9% (active) in assay [15]; -26.8% (active) in [16]; -52.2% (active) in assay [17].

For `COc1ccc(C2CC(c3ccc(Nc4ccnc5cc(Cl)ccc45)cc3)=NN2C(C)=O)cc1` (stereo not drawn), the growth in assay [1] is 44.2%; in assay [2] it was 75.8%; in [3], 82.4%; in assay [4] it was 62.8%; in assay [5] it was 53.3%; in [6] it was 5.89% (active). Also, the growth in assay [7] was 54.8%; in [8], 60.5%; in [9] it was 70.2%; in assay [18], 107%; in assay [10], 55.7%; in assay [11], 76.1%. Besides, the growth is 64.7% in [12]; 54.8% in assay [14]; 73.2% in assay [15]; 56.1% in [19]; 47.2% in assay [16]; 40.8% in [17].

`N#Cc1c(-c2ccccc2)cc(-c2ccccc2)n(CCC(=O)O)c1=O`: the growth was 29.7% in [1]; 19.3% in [20]; 56.1% in [3]; 75.3% in assay [5]; 3.86% (active) in assay [6]; 51% in assay [8]. Also, the growth in assay [9] was 57.3%; in [18] it was 9.85% (active); in [10], 76.8%; in assay [11], 69.1%; in [12] it was 63.1%; in assay [13], 75.6%. Moreover, the growth in assay [14] is 67.1%; in assay [15], 46.4%; in [16] it was 54.9%; in assay [17] it was 49.4%.

Consider `Cc1csc(C#Cc2cncc(O)c2)n1`, for which the growth in assay [1] was 112%; in assay [2] it was 139%; in assay [3], 112%; in assay [4], 107%; in assay [5], 106%; in assay [6], 82.6%. Moreover, the growth was 98.7% in [7]; 116% in assay [8]; 111% in assay [9]; 108% in assay [18]; 110% in assay [10]; 102% in assay [11]. Moreover, the growth is 121% in assay [13]; 117% in assay [14]; 93.8% in assay [15]; 103% in assay [19]; -8.24% (active) in [16]; 105% in assay [17].

Turning to `Cc1[nH]ccc2cc3nc4ccccc4c3cc12`, the growth was 20.3% in assay [1]; 40% in [2]; 44.9% in assay [3]; 26.4% in [4]; 33.4% in assay [5]; 37.8% in assay [6]. The growth was 62% in assay [7]; 12% in [8]; 54.5% in [9]; 30.7% in [10]; 27.8% in assay [11]; 8.89% (active) in assay [12]. In addition, the growth in [14] was 15.4%; in [15] it was 52%; in assay [19], 4.99% (active); in [16] it was 17.1%; in [17] it was 8.62% (active).

Turning to `CC(=O)OCC(=O)[C@@]1(O)CC[C@H]2[C@@H]3CCC4=CC(=O)CC[C@]4(C)[C@@]3(F)[C@@H](O)C[C@@]21C`, the growth in [1] is 105%; in assay [2], 113%; in assay [3], 107%; in assay [4] it was 111%; in assay [5], 93.7%; in assay [6], 94.8%. The growth in assay [7] is 97.3%; in [8] it was 96.6%; in [9] it was 112%; in assay [18], 104%; in assay [10] it was 88.8%; in assay [11] it was 84.2%. In addition, the growth is 82.5% in assay [12]; 99.2% in assay [13]; 98.5% in assay [14]; 115% in assay [15]; 103% in assay [19]; 71.7% in assay [16]. Moreover, in [17], the growth was 90.2%.

`COC(=O)c1cc2c(/C=C3/NC(=S)NC3=O)coc2n1C`: the growth in assay [1] is 90.3%; in assay [2], 79.4%; in assay [3], 101%; in assay [4] it was 70.7%; in [5] it was 66.7%; in assay [6], 96.5%. Further, the growth in assay [7] was 86.6%; in [8], 98.2%; in assay [9], 97%; in [18] it was 107%; in assay [10] it was 93.4%; in [11] it was 118%. Further, the growth in assay [12] was 50%; in assay [13] it was 89.9%; in [14], 95.2%; in assay [15], 74.4%; in [19], 99.6%; in [16] it was 85.2%. Further, the growth in [17] was 99.9%.

For the compound `O=C(Nc1nc2c(C(F)(F)F)cccc2s1)c1cc(Cl)ccc1O`, the growth in [1] is 12.3%; in [2], 14%; in assay [3] it was 10.2%; in [4], 3.11% (active); in assay [5], 3.52% (active); in assay [6], -46.7% (active). The growth in assay [7] was -37.3% (active); in assay [8] it was 5.52% (active); in [9] it was 28.6%; in assay [10], 11.1%; in assay [11], -4.79% (active); in [12] it was -10.9% (active). The growth is 10.2% in assay [13]; 5.28% (active) in assay [14]; -36.9% (active) in [19]; 10.7% in assay [16]; -8.05% (active) in [17].

Turning to `CC1(C)CC2(C)CC(=O)C1C(C(=O)O)C2C(=O)O` (stereo not drawn), the growth in [1] is 110%; in assay [2], 96.4%; in [3], 113%; in assay [4], 101%; in assay [5] it was 108%; in assay [6], 102%. For the same compound, the growth in assay [7] was 102%; in assay [8], 101%; in [9] it was 117%; in [10], 121%; in assay [11] it was 105%; in assay [12] it was 98%. Besides, the growth in [14] is 97.2%; in assay [15], 114%; in assay [19], 111%; in assay [16], 99.4%; in [17] it was 94.3%.

On to `COc1ccc(/C=C2\CCc3ccccc3C2=O)cc1`, for which the growth in assay [1] was 91.3%; in assay [2], 69.3%; in assay [5], 82.1%; in [6], 99.3%; in [7] it was 83%; in assay [9] it was 84.9%. The growth in assay [11] is 94.5%; in assay [12], 87.5%; in [13] it was 79.8%; in [14] it was 111%; in [15] it was 50.8%; in assay [17], 73.9%.

Regarding `CCCCCCCCN(CCO)CCCCCCCC`, the growth in [20] was 103%; in assay [2] it was 96.5%; in assay [3] it was 113%; in [5], 99.3%; in assay [6], 98.5%; in [7] it was 109%. Moreover, the growth in assay [8] is 102%; in assay [9], 101%; in assay [11], 104%; in assay [12], 80.2%; in assay [13], 109%; in [14], 96.6%. For the same compound, the growth in [15] is 109%; in [19], 111%; in assay [16] it was 99.4%; in [17] it was 90.7%.

In the case of `CC(C)Sc1nc(Cl)c(C#N)c(-c2ccc(F)cc2)n1`, the growth was 87.4% in assay [1]; 97.3% in assay [2]; 113% in [3]; 106% in [5]; 100% in [6]; 102% in [7]. In addition, the growth is 70.2% in assay [8]; 119% in assay [9]; 98.2% in assay [18]; 99.2% in assay [10]; 97.3% in assay [11]; 85.6% in assay [12]. Besides, the growth in assay [14] is 101%; in assay [15], 104%; in assay [19], 99.9%; in [16], 6.61% (active); in assay [17] it was 7.38% (active).

With `Cc1cc(C)cc(S(=O)(=O)n2ccc(-c3ccc4c(c3)CCC(C)(C)O4)n2)c1`, the growth in assay [1] was 82.3%; in assay [2] it was 87.2%; in assay [3], 94.6%; in assay [4], 85.6%; in assay [5], 82.4%; in assay [6], 82.9%. Besides, the growth in [9] was 102%; in assay [11], 88%; in [12], 75%; in [14] it was 92.8%; in assay [15] it was 72.5%; in assay [19], 63%. For the same compound, the figures for the growth in assay [16] and in [17] were 96.3% and 91.4%, respectively.

For `COc1ccc(-c2cnc(SCC(=O)Nc3ccc(-c4nc5ccccc5s4)cc3)n2-c2ccc(OC)cc2)cc1`, the growth is 92.7% in assay [20]; 93.5% in [2]; 98.8% in assay [3]; 109% in assay [4]; 97% in assay [5]; 99.4% in assay [6]. Also, the growth was 93.2% in assay [7]; 95.2% in [8]; 120% in assay [9]; 102% in [18]; 108% in [10]; 104% in [11]. Besides, the growth was 91.7% in assay [12]; 108% in assay [13]; 111% in assay [14]; 103% in assay [15]; 108% in [19]; 94.2% in assay [16]. Further, the growth in assay [17] was 105%.

With `Nc1c(C(=O)Nc2cccc(Cl)c2)sc2nc3c(cc12)C(O)CCC3` (stereo not drawn), the growth was 18.8% in assay [1]; 28.8% in [2]; 65.9% in [3]; 17.4% in assay [4]; 28.5% in assay [5]; 28.7% in assay [6]. Moreover, the growth is 44.6% in assay [7]; 48.1% in [8]; 55.8% in assay [9]; 35.5% in assay [11]; 41.9% in assay [12]; 43.3% in [14]. In addition, the growth is 37% in [15], -10.6% (active) in [19], 15.7% in [16] and 16.3% in [17].

For the compound `COc1cc(/C=C/c2cc(/C=C/c3ccc(O)c(OC)c3)n(C(=O)Cc3ccccc3)n2)ccc1O`, the growth in assay [1] was 6.11% (active); in assay [2] it was 0.658% (active); in assay [3] it was 7.03% (active); in assay [4], -2.58% (active); in [5], 3.01% (active); in [6], -31.8% (active). In addition, the growth in assay [7] is 1.59% (active); in assay [9] it was -4.66% (active); in assay [11], 9.07% (active); in assay [12] it was -9.97% (active); in assay [14] it was 5.4% (active); in assay [15], 20.9%. For the same compound, the values for the growth in [19], in assay [16] and in assay [17] were -9.09% (active), 0.172% (active) and 1.08% (active), respectively.

Consider `CC(=O)Nc1c(Cl)cc2c(c1Cl)Cc1cc([N+](=O)[O-])ccc1-2`, for which the growth in assay [1] is 101%; in assay [2], 36.6%; in assay [3], 95.8%; in assay [4] it was 89%; in assay [5], 72.6%; in [6], 55.9%. For the same compound, the growth in [7] is 65.3%; in [8], 86.2%; in assay [9], 102%; in assay [10], 42.2%; in [11] it was 97.1%; in assay [12], 86.3%. Besides, the growth in assay [14] was 79.5%; in assay [19], 88.8%; in assay [16], 57.2%; in [17], 85%.
